Assay results from PubChem BioAssay AID1210 (NMMLSC, 2008).
Calls of active or inactive are those of the source.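 The calls were made as follows: active = blocks over 70% of labeled estradiol binding at 10 µM, or over a set limit at 100 nM; inactive = the rest.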

Target: Estrogen receptor beta (Homo sapiens) (UniProt Q92731)
Assay: displacement of fluorescent estrogen from ERbeta – cell-based, Cos7 ERbeta-GFP, flow cytometry, primary screen (AID 1210);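 also: 0% = DMSO vehicle wells and 100% = complete loss of labeled estradiol signal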
Conditions: fluorescent estrogen binding, stronger effect = higher value
[1] = ligand binding inhibition, at 0.1 µM

Sequence of Estrogen receptor beta (Homo sapiens) (Q92731 whole entry, looked up): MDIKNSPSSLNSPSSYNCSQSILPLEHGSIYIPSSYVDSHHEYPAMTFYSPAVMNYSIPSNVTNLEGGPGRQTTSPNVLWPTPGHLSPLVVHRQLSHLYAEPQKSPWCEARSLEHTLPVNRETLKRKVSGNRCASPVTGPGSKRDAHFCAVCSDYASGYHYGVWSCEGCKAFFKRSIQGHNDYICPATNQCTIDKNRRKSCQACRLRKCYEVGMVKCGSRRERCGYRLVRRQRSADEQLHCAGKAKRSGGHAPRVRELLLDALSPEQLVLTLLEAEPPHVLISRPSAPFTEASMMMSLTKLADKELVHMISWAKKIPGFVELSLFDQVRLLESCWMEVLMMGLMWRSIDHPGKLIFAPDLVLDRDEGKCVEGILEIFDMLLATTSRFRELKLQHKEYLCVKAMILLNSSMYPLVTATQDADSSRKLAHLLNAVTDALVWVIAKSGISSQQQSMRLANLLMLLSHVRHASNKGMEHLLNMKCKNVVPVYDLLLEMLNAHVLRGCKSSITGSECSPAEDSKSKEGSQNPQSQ

| SMILES | inhibition (at 10 µM) | inhibition [1] [%] |
| --- | --- | --- |
| Cc1ccc(NC(=O)CSc2nnnn2-c2ccc3c(c2)OCO3)cc1C | 32% (inactive) | 34 |
| Cc1nc2sccn2c1-c1nc(-c2cc3ccccc3o2)cs1 | 43% (inactive) | 9 |
| CC(=O)c1ccc2c(c1)C1C=CCC1C(c1ccc(S(=O)(=O)N3CCOCC3)cc1)N2 (stereo not drawn) | 78% (active) | 17 |
| O=C(CSc1nc2c(cnn2-c2ccccc2)c(=O)[nH]1)c1ccc(Cl)cc1 | 39% (inactive) | 34 |
| C/C=C/COC(=O)c1[nH]c2c(c1C)C(=O)CC(c1ccco1)C2 (stereo not drawn) | 53% (inactive) | 11 |
| O=C(CSc1nc(C2CCCCC2)n(-c2ccccc2)n1)NCC(F)(F)F | 0% (inactive) | 21 |
| CC1(C)OC(C)(C)/C(=C/Nc2ccc(O)cc2)C1=O | 58% (inactive) | 58 |
| CCOc1cccc2cc(-c3nnc(NCc4ccco4)s3)c(=O)oc12 | 26% (inactive) | 28 |
| O=C1NC(c2ccc(Br)cc2)Nc2sc3c(c21)CCC3 (stereo not drawn) | 54% (inactive) | 50 |
| C/C(N)=C(/C#N)C(=O)CSc1nnnn1-c1ccc(C)cc1 | 27% (inactive) | 57 |
| O=C(Nc1ccccc1N1CCOCC1)c1cc(-c2ccco2)nc2ccccc12 | 56% (inactive) | 28 |
| CCCNCC1COc2ccccc2O1 (stereo not drawn) | 51% (inactive) | 41 |
| COc1ccc(C2Nc3ccccc3C(=O)N2c2ccccc2)cc1Cn1cc([N+](=O)[O-])cn1 (stereo not drawn) | 26% (inactive) | 45 |
| Cn1cccc1/C=C1\SC(=O)N(c2ccc(O)cc2)C1=O | 31% (inactive) | 7 |
| CN(C)CC(=O)N1c2ccccc2CCc2ccc(NC(=O)c3ccc(N)cc3)cc21 | 39% (inactive) | 62 |
| Cc1ccnc(NS(=O)(=O)c2ccc(NC(=O)c3cc(-c4ccc(Br)cc4)nc4ccccc34)cc2)n1 | 0% (inactive) | 51 |
| Cc1ccc(C(=O)CSC2=C(C#N)C(c3ccco3)CC(=O)N2)c(C)c1 (stereo not drawn) | 54% (inactive) | 14 |
| O=C(CSc1nc2scc(-c3ccco3)c2c(=O)n1-c1ccccc1)NCC1CCCO1 (stereo not drawn) | 55% (inactive) | 50 |
| COc1cc2c(cc1OC)C(Cc1ccc(O)cc1)NCC2 (stereo not drawn) | 23% (inactive) | 13 |
| Nc1ccc(N2CCN(C(=O)c3ccco3)CC2)cc1 | 49% (inactive) | 25 |

| SMILES | inhibition (at 10 µM) | inhibition [1] [%] |
| --- | --- | --- |
| Cc1cc(C(=O)Nc2sc3c(c2C#N)CCC3)no1 | 46% (inactive) | 23 |
| O=c1c(OC2OC(CO)C(O)C(O)C2O)c(-c2ccc(O)c(O)c2)oc2cc(O)cc(O)c12 (stereo not drawn) | 36% (inactive) | 46 |
| COc1ccc2c(c1)[nH]c1c(=O)n(N)cnc12 | 4% (inactive) | 30 |
| CC1=C(SCCC#N)S/C(=C2\SC(C)=C(SCCC#N)S2)S1 | 49% (inactive) | 11 |
| O=C(Nc1ccc(N2CCCC2)cc1)C(c1ccccc1)c1ccccc1 | 69% (inactive) | 19 |
| Nc1ccc(-n2cnc3cc([N+](=O)[O-])ccc32)cc1 | 34% (inactive) | 12 |
| O=Cc1cn(-c2ccccc2)nc1-c1cc2c(ccc3ccccc32)oc1=O | 39% (active) | 81 |
| COc1cccc(-c2nnc(NC(=O)Cc3cccs3)s2)c1 | 30% (inactive) | 47 |
| COc1ccc(/C=N/NC(=O)c2nc(-c3ccccc3)cc(-c3ccccc3)n2)cc1O | 71% (active) | 81 |
| CCn1nnc(NC(=O)CSc2ccc(Cl)cc2)n1 | 13% (active) | 68 |
| CCOC(=O)c1sc(NC(=O)c2ccc3ncsc3c2)nc1C | 21% (inactive) | 24 |
| CSC1=N/C(=C\c2ccc(Br)o2)C(=O)S1 | 26% (inactive) | 43 |
| COc1ccc2c(c1)c(=O)oc1cc(OCC(=O)NC3CCCCC3)ccc12 | 31% (inactive) | 22 |
| COc1ccc(OC)c(C(=O)CSc2nnc(-c3ccc(OC)c(OC)c3)o2)c1 | 49% (inactive) | 12 |
| Cc1ccc(-c2nn(-c3ccccc3)cc2CSC(=N)N)cc1 | 38% (inactive) | 33 |
| CC(=O)c1ccc(NCC(=O)N2CCN(c3ccccc3)CC2)cc1 | 72% (active) | 41 |
| Cn1c(-c2ccc3nc(N)sc3c2)nc2cc(N)ccc21 | 68% (inactive) | 17 |
| COc1ccc(C2CC(c3ccccc3)=NN2c2ccc(N)cc2)cc1 (stereo not drawn) | 69% (inactive) | 23 |
| COc1ccc(-c2nnc(-c3cc4c(ccc5ccccc54)oc3=O)o2)cc1 | 33% (inactive) | 6 |
